This passage reports Potency, outcome and activity change, positive = activation results from PubChem BioAssay (Tox21).

Values without a mark were called inactive. Inconclusive results are not listed. Activity calls are given as the source filed them. Unless noted, calls follow the shape of the dose curve; as a rule, active = well fitted curve in the direction sought with a large enough effect in the repeat runs; inconclusive = weak or mixed curves; inactive = no such curve, though single readings can be large; an effect the other way counts as inactive or inconclusive.

The target of test [1] is Luciferin 4-monooxygenase (Photinus pyralis) (UniProt P08659). Description: qHTS assay to identify small molecule inhibitors of firefly luciferase (AID 1224835). Also: nearly all actives have a fitted effect of over 25% in size. Also: potency is read from the fitted curve at half-maximal effect. In a few lines: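 Quantitative HTS format; KM concentrations of both substrates. Purified P. pyralis FLuc activity quantified from luminescence images.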
(In qHTS, concentration-response curves come from the screen itself.)

A short description of test [2]: qHTS assay to identify small molecule agonists of the constitutive androstane receptor (CAR) signaling pathway - cell viability counter screen (AID 1224836). Also: nearly all actives have a fitted effect of over 45% in size. An outline of the steps: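 Fluorescence from CellTiter-Fluor indicates live cells after 23 h exposure. The human hepatoma line expresses hCAR and a CYP2B6-2.2kb reporter. Incubation medium contains 0.75 uM PK11195 (final).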

In test [3] the target is Nuclear receptor subfamily 1 group I member 3 (Homo sapiens) (UniProt Q14994). The test can be described thus: qHTS assay to identify small molecule antagonists of the constitutive androstane receptor (CAR) signaling pathway (AID 1224838).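 Also: HepG2 cells stably expressing hCAR with CYP2B6 luciferase reporter stimulated by CITCO; nearly all actives have a fitted effect of over 40% in size.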 In a few lines: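 Antagonism measured as luciferase signal (ONE-Glo, 30 min, room temperature) in CAR-stimulated cells: HepG2-CYP2B6-hCAR double-stable line exposed 24 hr at 37 C to compound in a 15-point series plus 50 nM CITCO.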

The target is the same in test [4]. The test can be described thus: qHTS assay to identify small molecule agonists of the constitutive androstane receptor (CAR) signaling pathway (AID 1224839). Also: nearly all actives have a fitted effect of over 15% in size. Also: potency is read from the fitted curve at half-maximal effect.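 As to activation: HepG2 cells stably carrying human CAR and a CYP2B6 luciferase reporter.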 An outline of the steps: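 Stable hCAR/CYP2B6-2.2kb HepG2 line in DMEM with 10% FBS; compounds (15 concentrations) and 0.75 uM PK11195 final, 24 h at 37 C/5% CO2, then ONE-Glo luminescence after 30 min.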

A short description of test [5]: qHTS assay to identify small molecule antagonists of the estrogen related receptor signaling pathway with the pleiotropic PPARgamma coactivator (PGC) from Tox21 10K library - cell viability counter screen (AID 1224840; active = well fitted cell-killing curve with a large enough effect in the repeat runs, not every such curve was filed as active; also: nearly all actives have a fitted effect of over 40% in size). In a few lines: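 Counter-screen for cytotoxicity: after 17.5 h compound exposure at 37 C, CellTiter-Fluor reagent added to PGC/ERR cells for 30 min and fluorescence read. Cells were seeded at 2,000 per well 6 h before dosing.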

Test [6] is described as follows: qHTS assay to identify small molecule antagonists of the estrogen related receptor signaling pathway with the pleiotropic PPARgamma coactivator (PGC) from Tox21 10K library (AID 1224841; call rule not given here; also: actives are mostly falling curves and most rising ones were filed inactive; nearly all actives have a fitted effect of over 50% in size). An outline of the steps:
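Luminescence (One-Glo, 30 min at room temperature) after 18 h compound treatment at 37 C of PGC/ERR reporter cells plated at 2,000 cells/well and settled 6 h beforehand.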

Test [7] in a line: qHTS assay to identify small molecule agonists of the estrogen related receptor signaling pathway with the pleiotropic PPARgamma coactivator (PGC) from Tox21 10K library (AID 1224842). Also: nearly all actives have a fitted effect of over 15% in size. In a few lines: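 PGC/ERR reporter cells (NTP line) were seeded 2,000 per well, rested 6 h at 37 C/5% CO2, then pin-dosed with compounds in DMSO for 18 h at 37 C; luciferase read by One-Glo luminescence after 30 min at room temperature.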

Test [8] can be described thus: qHTS assay to identify small molecule agonists of the hypoxia (HIF-1) signaling pathway - cell viability counter screen (AID 1224844; calls by dose curve; also: nearly all actives have a fitted effect of over 50% in size). In a few lines: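 Cytotoxicity measured by CellTiter-Glo ATP luminescence in the wells also read for beta-lactamase signal. Cells were HRE-bla ME-180 (2,000/well, 0.5% dialyzed FBS), exposed to compounds for 17 h at 37C.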
Test [9] is described as follows: qHTS assay to identify small molecule agonists of H2AX (AID 1224845; active = well fitted activation curve with a large enough effect in the signal ratio in the repeat runs, not every such curve was filed as active; the % refers to the signal ratio). In a few lines:
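Wild-type CHO-K1 cells plated overnight, then exposed 3 hr at 37C to compounds at 15 concentrations (0.76% DMSO). Lysed, then HTRF anti-pH2AX(S139)-cryptate/anti-H2AX-d2 detection after 24 hr at room temperature; emissions 665 and 620 nm.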

The nature of test [10]: qHTS assay to identify small molecule agonists of the hypoxia (HIF-1) signaling pathway (AID 1224846; active = well fitted activation curve with a large enough effect in the signal ratio in the repeat runs, not every such curve was filed as active; the % refers to the signal ratio). An outline of the steps:
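Compounds added to ME-180 cells carrying hypoxia-response-element beta-lactamase reporter (0.5% dialyzed FBS, 5 h preplating), 17 h at 37C; agonist activity detected by CCF4-AM B/G FRET read-out.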

Test [11] can be described thus: qHTS assay to identify small molecule agonists of H2AX - cell viability counter screen (AID 1224847; calls by dose curve; also: nearly all actives have a fitted effect of over 30% in size; also: potency is read from the fitted curve at half-maximal effect). In a few lines: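 Viability of CHO-K1 (wild type) cells after 3 hr compound exposure was measured by CellTiter-Glo luminescence.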
A short description of test [12]: qHTS assay to identify small molecule antagonists of the estrogen related receptor (ERR) signaling pathway from Tox21 library (AID 1224848). Also: nearly all actives have a fitted effect of over 50% in size. An outline of the steps:
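First, 2,000 ERR cells per well were plated and held 6 h at 37 C/5% CO2. Next, compounds in DMSO were pinned in and left 18 h at 37 C. Finally, ONE-Glo was added and luminescence read after 30 min at room temperature.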

Test [13] in a line: qHTS assay to identify small molecule agonists of the estrogen related receptor (ERR) signaling pathway from Tox21 library (AID 1224849; calls by dose curve; also: nearly all actives have a fitted effect of over 15% in size). Conditions: ERR reporter cell line, ONE-Glo luciferase, 18 h; at 92.4 µM (top of the series) unless noted. In a few lines: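 Luminescent agonist read-out (One-Glo, 30-minute room-temperature incubation) following 18-hour compound treatment at 37 C of the ERR cell line, which had been plated 6 hours before dosing.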

Test [14] can be described thus: qHTS RealTime-Glo MT Cell Viability Assay in HepG2 cells - 24 hour (AID 1224867). Also: nearly all actives have a fitted effect of over 50% in size. In a few lines: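 Compound treatment began 5 h after plating HepG2 cells (600/well) with NanoLuc luciferase and prosubstrate. Plates stayed at 37 C for 40 h; luminescence was captured at six time points, 0 h through 40 h.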
A short description of test [15]: qHTS RealTime-Glo MT Cell Viability Assay in HEK293 cells - 32 hour (AID 1224868). An outline of the steps: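 Quantitative high-throughput screen of the Tox21 10K library in HEK293: cells and RealTime-Glo reagents plated together, compound added at 5 h, luminescence monitored through 40 h at 37 C.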
The nature of test [16]: A CellTox Green Cytotoxicity Assay to monitor cytotoxicity in HEK293 cells - 0 hour (AID 1224869). Also: nearly all actives have a fitted effect of over 50% in size. In a few lines:
(§1)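 Fluorescence from a DNA-binding dye excluded by viable cells was measured repeatedly in the same HEK293 wells (600 cells/well) during continuous compound exposure at 37 C. Each assay gives one read point: 0, 8, 16, 24, 32 or 40 h.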

Test [17] is described as follows: qHTS RealTime-Glo MT Cell Viability Assay in HepG2 cells - 40 hour (AID 1224870). Also: nearly all actives have a fitted effect of over 50% in size. An outline of the steps: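 HepG2 cells mixed with RealTime-Glo MT reagents (NanoLuc plus cell-permeant prosubstrate) were seeded at 600 cells/well, incubated 5 h at 37 C/5% CO2, then pinned with compounds in DMSO; nonlytic luminescence tracked viability during 40 h treatment.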
Test [18] can be described thus: A CellTox Green Cytotoxicity Assay to monitor cytotoxicity in HEK293 cells - 40 hour (AID 1224871). Also: nearly all actives have a fitted effect of over 45% in size. In a few lines:
as §1

A short description of test [19]: qHTS assay to identify small molecule antagonists of the constitutive androstane receptor (CAR) signaling pathway - cell viability counter screen (AID 1224837). Also: nearly all actives have a fitted effect of over 45% in size. In a few lines: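 Cytotoxicity counter-screen: CellTiter-Fluor fluorescence after 23 h compound exposure (15-point qHTS) in double-stable HepG2-CYP2B6-hCAR cells, with 50 nM CITCO added.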
Test [20] concerns the target Thyrotropin receptor (Homo sapiens) (UniProt P16473). Description: qHTS assay to identify small molecule agonists of the thyroid stimulating hormone receptor (TSHR) signaling pathway (AID 1224843; calls by dose curve; also: nearly all actives have a fitted effect of over 45% in size). An outline of the steps: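 Compounds are titrated over 15 concentrations, in triplicate, onto TSHR-HEK293 cells seeded at 800/well. Plates sit 30 min at room temperature before cAMP-d2 and anti-cAMP cryptate are added; signal is read after a further hour.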
% is scaled to controls: 0 for no effect and ±100 for the full control effect.

Sequence of Nuclear receptor subfamily 1 group I member 3 (Homo sapiens) (Q14994 whole entry, looked up): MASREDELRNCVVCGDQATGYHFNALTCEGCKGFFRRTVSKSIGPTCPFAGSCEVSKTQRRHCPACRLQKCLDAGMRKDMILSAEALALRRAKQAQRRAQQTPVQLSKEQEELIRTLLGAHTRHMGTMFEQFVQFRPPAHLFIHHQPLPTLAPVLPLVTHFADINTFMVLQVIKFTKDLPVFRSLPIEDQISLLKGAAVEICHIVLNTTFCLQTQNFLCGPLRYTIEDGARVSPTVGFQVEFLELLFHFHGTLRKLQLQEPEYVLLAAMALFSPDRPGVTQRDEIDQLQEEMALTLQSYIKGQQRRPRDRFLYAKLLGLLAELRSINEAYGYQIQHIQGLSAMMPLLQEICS
Sequence of Thyrotropin receptor (Homo sapiens) (P16473 whole entry, looked up): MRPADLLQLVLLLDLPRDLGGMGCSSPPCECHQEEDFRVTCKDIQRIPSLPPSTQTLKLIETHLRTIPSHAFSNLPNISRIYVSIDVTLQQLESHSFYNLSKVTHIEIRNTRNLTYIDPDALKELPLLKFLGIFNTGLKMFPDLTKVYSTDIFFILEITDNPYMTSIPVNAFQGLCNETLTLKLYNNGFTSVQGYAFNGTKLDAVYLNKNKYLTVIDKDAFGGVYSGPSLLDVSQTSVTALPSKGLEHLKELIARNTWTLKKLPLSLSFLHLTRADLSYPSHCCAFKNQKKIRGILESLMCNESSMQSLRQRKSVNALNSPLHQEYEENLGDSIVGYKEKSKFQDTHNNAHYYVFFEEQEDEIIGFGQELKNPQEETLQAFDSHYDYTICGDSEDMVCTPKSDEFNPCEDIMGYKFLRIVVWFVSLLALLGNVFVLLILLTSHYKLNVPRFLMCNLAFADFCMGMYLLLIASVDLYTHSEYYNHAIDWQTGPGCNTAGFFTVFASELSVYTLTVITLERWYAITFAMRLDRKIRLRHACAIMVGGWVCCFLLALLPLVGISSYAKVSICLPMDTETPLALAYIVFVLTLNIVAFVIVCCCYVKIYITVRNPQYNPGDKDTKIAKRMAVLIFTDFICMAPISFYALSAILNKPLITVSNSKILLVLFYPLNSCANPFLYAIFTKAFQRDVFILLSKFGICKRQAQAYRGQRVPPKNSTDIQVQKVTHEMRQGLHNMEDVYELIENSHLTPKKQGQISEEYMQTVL
Sequence of Luciferin 4-monooxygenase (Photinus pyralis) (P08659 whole entry, looked up): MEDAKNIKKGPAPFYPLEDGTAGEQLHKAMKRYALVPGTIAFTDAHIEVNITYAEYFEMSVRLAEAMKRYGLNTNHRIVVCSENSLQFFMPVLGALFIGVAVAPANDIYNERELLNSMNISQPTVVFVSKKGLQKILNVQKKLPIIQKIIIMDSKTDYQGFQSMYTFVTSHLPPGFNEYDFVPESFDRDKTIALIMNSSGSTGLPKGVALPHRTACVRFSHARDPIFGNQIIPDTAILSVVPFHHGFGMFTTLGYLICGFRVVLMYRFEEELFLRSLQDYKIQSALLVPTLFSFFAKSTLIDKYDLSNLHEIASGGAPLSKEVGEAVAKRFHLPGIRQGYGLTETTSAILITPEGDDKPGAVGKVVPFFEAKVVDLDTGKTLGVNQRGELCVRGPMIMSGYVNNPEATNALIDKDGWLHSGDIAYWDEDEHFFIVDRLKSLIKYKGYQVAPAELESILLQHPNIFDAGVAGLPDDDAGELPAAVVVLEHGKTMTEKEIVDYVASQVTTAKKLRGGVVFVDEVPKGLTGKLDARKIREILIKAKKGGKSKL

Take `CC(=O)CCc1ccc2c(c1)OCO2`: the Potency result in test [1], in test [2], in test [3], in test [4], in test [5] and in test [6] was “inactive” in each case. Moreover, the Potency entry in test [8], in test [9], in [11], in [12], in test [14] and in test [15] was “inactive” throughout. The Potency result in test [16], in test [17] and in test [18] was “inactive” in each case. Also, the molecule was called inactive in test [7] and in test [10]. In [13], the activity change, positive = activation was -0.0233%.

Turning to `N#Cc1c(Cl)cccc1Cl`, the Potency result in test [1], in test [2], in test [3], in test [4], in test [5] and in test [6] was “inactive” each time. The Potency entry in test [8], in test [9], in test [11], in [12], in test [14] and in [15] was “inactive” in each case. For the same molecule, the Potency result in [16], in test [17] and in [18] was “inactive” throughout. Moreover, the outcome in test [7] and in test [10] was inactive. Besides, the activity change, positive = activation in [13] is 7.33%.

Turning to `CCCCC(=O)Cl`, the Potency result in test [1], in [2], in test [3], in test [4], in [5] and in test [6] was “inactive” throughout. For the same molecule, the Potency result in test [8], in [9], in [11], in test [12], in test [14] and in test [15] was “inactive” each time. Further, the Potency entry in test [16] and in test [17] was “inactive” each time. For the same molecule, the result in test [7] and in [10] was inactive. The activity change, positive = activation in test [13] is -5.15%.

For the molecule `O=C(Oc1ccc(Br)cc1)N1CCN2CCC1CC2`, the Potency result in [1], in test [2], in [19], in test [5], in test [20] and in test [8] was “inactive” each time. Further, the Potency entry in [9], in test [11], in test [14], in test [16], in test [17] and in [18] was “inactive” in each case. In addition, the result in test [10] was inactive.

As to `CCOc1nc(C(Cl)(Cl)Cl)ns1`, the Potency entry in [1], in [19], in [3], in [4], in test [5] and in test [6] was “inactive” each time. In addition, the Potency entry in test [20], in [9], in test [11], in test [14], in test [16] and in [17] was “inactive” in each case. Moreover, the outcome in test [7] and in [10] was inactive. Besides, the activity change, positive = activation in [13] is -11.7%.

Regarding `c1coc(-c2nc3ccccc3[nH]2)c1`, the Potency is 28.3 µM (active) in test [1], 7.7 µM (active) in test [4] and 80 µM (active) in [11]. For the same molecule, the Potency entry in [19], in [3], in test [5], in test [8], in test [9] and in [14] was “inactive” each time. Moreover, the Potency entry in test [16], in test [17] and in test [18] was “inactive” each time. For the same molecule, in test [10], the molecule was called inactive.

`CCOP(=S)(OCC)SCSP(=S)(OCC)OCC`: the Potency result in test [1], in test [2], in [3], in test [5], in [8] and in test [11] was “inactive” each time. Besides, the Potency entry in test [14], in test [15], in test [16], in test [17] and in [18] was “inactive” in each case. In addition, in [10], the molecule was called inactive.

Take `CCOC(=O)/C=C(C)/C=C/C[C@@H](C)CCCC(C)C`: the Potency result in test [1], in test [19], in test [3], in [4], in [5] and in test [8] was “inactive” each time. Further, the Potency result in test [14], in test [16], in test [17] and in test [18] was “inactive” each time. In test [10], the molecule was classed as inactive.

For the molecule `COP(=S)(OC)Oc1ccc(S(N)(=O)=O)cc1`, the Potency result in test [1], in test [2], in test [3], in test [5], in test [20] and in [8] was “inactive” each time. The Potency result in test [9], in test [11], in test [15], in test [16], in [17] and in test [18] was “inactive” each time. Besides, the outcome in test [10] was inactive.
